Assay outcomes deposited in PubChem by several laboratories.
697 NFkB inh – inhibitors of the PMA/ionomycin-induced NF-kB reporter in 697 B cells; 697 B-cell NF-kB luciferase reporter, 16 h; inhibition, % at 4 µM; 330,000 tested, 0.33% active; AID 435022; in the data active means inhibition above about 35%
SMARCA2 act – activators of SMARCA2 function. MG213 cells, MMTV-luciferase reporter, dexamethasone, overnight. activation, % at 9.1 µM. 370,000 tested, 1% active. AID 652017; in the data active means activation above about 7.8%
esBAF inh – inhibitors of esBAF chromatin remodeling in mouse ES cells; AID 602393; reporter increase, % at 12.5 µM; Bmi1-luciferase knock-in reporter, 24 h; 100% = twice the neutral-well signal; 350,000 tested, 2% active; in the data active means activation above about 40%; inconclusive means no clear call, values can overlap the other calls;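 further: a rise in the Bmi1 reporter signal indicates esBAF inhibition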
Gli-Sufu block – antagonists of Gli-Sufu signaling; Sufu-KO-LIGHT fibroblasts, Gli luciferase reporter luminescence; inhibition, % at 5 µM; 340,000 tested, 0.74% active; AID 588413;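 active means inhibition above about 55%, limit read from the data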
Jurkat NFkB inh – lowers PMA/ionomycin-induced NF-kB signal in Jurkat cells; PMA/ionomycin-induced NF-kB luciferase reporter, luminescence; 330,000 tested, 0.53% active; inhibition, % at 4 µM; in the data active means inhibition above about 50%
Jurkat NFkB conf – lowers PMA/ionomycin-induced NF-kB signal in Jurkat cells. shares compounds with Jurkat NFkB inh. Jurkat NF-kB luciferase, 16 h. inhibition, % at 4 µM. 2,700 tested, 27% active. AID 435020;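 active means inhibition reaching about 45% at 4 µM in either replicate, limit read from the data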
A number is an active result; . = inactive; ? = inconclusive; / = no result given; ! = repeats disagree. Sampled rows, rich in hits. Any-hit rate of the full collection: about 3.3%.

SMILES	697 NFkB inh	SMARCA2 act	esBAF inh	Gli-Sufu block	Jurkat NFkB inh	Jurkat NFkB conf
COc1cccc(S(=O)(=O)N[C@@H]2CC[C@@H](CC(=O)NCc3ccc(F)cc3)O[C@@H]2CO)c1	/	/	.	/	/	/
Oc1ccccc1-c1cc(-c2ccccc2Cl)[nH]n1	.	.	.	.	.	.
C[C@@H]1CN([C@H](C)CO)C(=O)c2cccc(N(C)C)c2O[C@@H]1CN(C)S(=O)(=O)c1cn(C)cn1	/	/	.	/	/	/
COc1ccc(NC(=O)N(C)C[C@H]2Oc3c(NS(=O)(=O)c4ccc(F)cc4)cccc3C(=O)N([C@@H](C)CO)C[C@H]2C)cc1	/	/	.	/	/	/
CCOC(=O)C(C)Oc1cccc2c(=O)n(CC(=O)NCc3ccc(F)cc3)ccc12 (stereo not given)	.	.	.	.	73	48
O=C(Cc1ccccc1)NCc1ccc(-n2cccc2)cc1	.	.	/	.	54	.
Cc1ccsc1/C=N/Nc1cccc(C(=O)O)c1	.	.	/	.	55.9	.
O=C(C[C@@H]1CC[C@H](NC(=O)C2CCOCC2)[C@@H](CO)O1)Nc1ccc(-c2ccccc2)cc1	/	/	.	/	/	/
CCOc1ccc(C(=O)NCC(=O)N2CCC3(CC2)NCCc2[nH]cnc23)cc1	.	.	.	.	.	/
COc1ccc(NC(=O)C(=O)NCC2CCCN2S(=O)(=O)c2ccc(C)cc2)cc1 (stereo not given)	.	.	.	69.2	76.1	64.2
COc1ccc(S(=O)(=O)/N=C2\C=C(Nc3ccc(O)cc3)C(=O)c3ccccc32)cc1	.	.	.	95.3	74.2	83.2
O=S1(=O)Nc2c(ccc3cccnc23)-c2ccccc21	.	/	.	82	69	54
C=C1C(=O)O[C@@H]2[C@H]1[C@@H](OC(=O)/C(C)=C/C)C/C(C)=C\C(=O)/C=C(\C)[C@@H]2O	.	.	.	.	88	.
C[C@H](CO)N1C[C@H](C)[C@H](CN(C)S(=O)(=O)c2ccc(F)cc2)Oc2ccc(NC(=O)Cc3ccccc3)cc2C1=O	/	/	.	/	/	/
Clc1cccc(Cl)c1CSc1nnc2ccccn12	.	.	/	.	.	/
COC(=O)C[C@@H]1C[C@@H]2c3cc(NC(=O)Nc4ccc(F)cc4)ccc3O[C@@H]2[C@@H](CO)O1	/	/	.	/	/	/
O=C(CC(Nc1ccc(F)cc1)C(=O)O)c1ccccc1 (stereo not given)	.	.	48.9	.	.	.
C[C@H](O)C#Cc1ccc([C@H]2[C@@H](CO)N3CCCCN(C(=O)Nc4ccccc4)C[C@H]23)cc1	/	/	.	/	/	/
CCc1ccc(N(CC(=O)NCc2ccc(OC)cc2)C(=O)CCC(=O)Nc2ccccn2)cc1	.	.	.	.	.	/
CCCN1C[C@@H](C)[C@@H](OC)CN(C)C(=O)c2cc(NC(=O)c3cccc(OC)c3)ccc2OC[C@H]1C	/	/	.	/	/	/
CNC(=O)C[C@H]1CC[C@@H]2[C@@H](COc3ccc(NC(=O)c4cccs4)cc3C(=O)N2C)O1	/	/	.	/	/	/
N#Cc1ccc(-c2ccccc2)nc1SCC(=O)c1cccc(Cl)c1	.	.	/	.	.	/
CC(=O)c1cc2c(cc1NC(=O)Cn1nc(-c3ccc(C)cc3)ccc1=O)OCO2	.	.	.	.	53	.
CC(C)(C)c1ccc(/C=C/C(=O)Nc2cccnc2)cc1	.	.	.	.	.	/
C/C(=N/NC(=O)c1ccccn1)c1ccncc1	.	.	.	.	.	/
SMILES	697 NFkB inh	SMARCA2 act	esBAF inh	Gli-Sufu block	Jurkat NFkB inh	Jurkat NFkB conf
COc1cccc2sc3ccc(NCCC4CCCN4C)cc3c(=O)c12 (stereo not given)	.	.	.	.	.	/
NC(=S)N=Nc1c(O)n(Cc2ccc(Br)cc2)c2ccccc12	.	.	/	.	60	.
Nc1nc(-c2cccnc2)nc2sc3c(c12)CCCC3	.	.	/	.	.	.
CSc1ccccc1-c1nnc(-c2ccccc2)o1	.	.	42.7	.	.	.
CCOC(=O)c1c2c(n(C)c1C)C(=O)C(=O)c1ccc(Br)cc1-2	.	.	.	.	52	.
CCCN1[C@@H]2Cn3c(ccc(-c4ccncc4)c3=O)[C@H]1[C@@H](C(=O)N1CCCCC1)[C@@H]2CO	/	/	.	/	/	/
COc1cccc(Oc2cnc(N)nc2-c2ccc(OC)cc2O)c1	.	.	.	.	50	.
NCC[C@@H]1CC[C@H](NC(=O)C2CCCC2)[C@H](CO)O1	/	/	.	/	/	/
c1ccc2c(c1)oc1c(Nc3ccc(CN4CCOCC4)cc3)ncnc12	.	.	.	.	.	.
Cc1cccc(OCC(O)Cn2c(=N)n(Cc3ccccc3)c3ccccc32)c1 (stereo not given)	.	.	/	.	62	.
COc1ccc2ccccc2c1/C=N/Nc1ccc(Cl)c(C(=O)O)c1	.	.	.	.	.	/
Cn1c(-c2ccc(F)c(F)c2)cc2onc(-c3ccccc3)c2c1=O	.	.	.	.	.	.
CC(=O)Nc1ccc(NC(=O)c2ccc(COc3ccccc3)cc2)cc1	.	.	.	.	.	/
C=C(C)COc1ccc(-c2[nH]ncc2-c2ccc(OC)c(OC)c2)c(O)c1	.	.	.	.	64	62
C[C@]12CC[C@@H]3c4cc(O)c(O)cc4CC[C@H]3[C@@H]1CC[C@@H]2O	.	.	.	.	52	.
C[C@@H]1CN([C@@H](C)CO)C(=O)c2cc(NS(=O)(=O)c3cn(C)cn3)ccc2O[C@@H]1CN(C)S(=O)(=O)c1cn(C)cn1	/	/	.	/	/	/
Cc1ccc(C(=O)OCn2ncc(Cl)c(Cl)c2=O)cc1	.	.	.	.	.	/
COc1ccc(OC)c(C2CC(=O)c3c([nH]c(C(=O)OC(C)C)c3C)C2)c1 (stereo not given)	.	.	.	/	59.8	57.6
Cc1cc(NC(=O)c2cc3cccc([N+](=O)[O-])c3[nH]2)ccc1F	.	.	83.6	.	.	.
Cc1ccccc1C=Nc1ccccc1C(N)=O	.	.	.	.	54	.
CN(C)c1ccc(C2C=C(c3ccc(Cl)cc3OC(F)F)Nc3ncnn32)cc1 (stereo not given)	.	.	.	.	61	.
CC1(C)Cc2nc3sc4c(=O)n(CC(N)=O)cnc4c3cc2CO1	.	.	.	.	.	/
O=C(C#Cc1ccccc1)Nc1cccc(F)c1	.	.	.	.	73	.
Cc1ccc(O)c(NC(=O)CSc2ccc(Cl)cc2)c1	.	.	.	.	69	.
O=C(C[C@H]1CC[C@H](NC(=O)c2ccccn2)[C@H](CO)O1)NCc1cccc(F)c1	/	/	.	/	/	/
SMILES	697 NFkB inh	SMARCA2 act	esBAF inh	Gli-Sufu block	Jurkat NFkB inh	Jurkat NFkB conf
CCCCCCCCCCn1ccc(=N)cc1	.	.	/	88.3	75.2	75.0
COc1ccc2nc(SCC(=O)NC3CCCC3)c(C)cc2c1	.	.	.	.	50	.
CC1=CC(=O)C(C(C)C)=C/C1=N/OS(=O)(=O)c1ccccc1	.	.	/	.	81.3	.
O=C(CCN1CCCCC1)NCC[C@@H]1CC[C@@H](NC(=O)C2CCCC2)[C@@H](CO)O1	/	/	.	/	/	/
COc1ccc(CNC(=O)CSc2nnc(-c3ccc(NC(C)=O)cc3)n2C)cc1	.	.	.	.	.	/
COc1ccc(C(=O)OCC(=O)Nc2ccc3c(c2)OCCO3)c(OC)c1	.	.	.	.	.	/
